Data: PubChem BioAssay (EPA / NIEHS)
Records with an inconclusive call do not appear. Calls of active or inactive are those of the source. How the source made its calls, unless noted: active means hit-call score of the fitted dose curve at least 0.9, where 1 is the maximum; inactive means score below 0.9.

How the values were obtained:
[1] = ATG_PBREM_CIS: Attagene CIS-FACTORIAL HepG2 Assay for human Phenobarbital-responsive Enhancer Module (PBREM) (AID 2282955); conditions: HepG2 PBREM cis-reporter, Attagene multiplexed transcription; actives raise or lower the signal
How it was run: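 Fluorescence of labelled reporter cDNA fragments, resolved by capillary electrophoresis, gives mRNA induction in transfected HepG2 cells treated for 24 h; DMSO serves as negative control and baseline.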

[2] = biological target: Paired box protein Pax-6 (Homo sapiens) (UniProt P26367); assay: ATG_Pax6_CIS: Attagene CIS-FACTORIAL HepG2 Assay for human Paired Box 6 (PAX6) (AID 2282956); conditions: HepG2 CIS-FACTORIAL PAX6 reporter transcription, RNA readout; actives raise or lower the signal
Paired box protein Pax-6 (Homo sapiens), sequence (P26367 whole entry, looked up): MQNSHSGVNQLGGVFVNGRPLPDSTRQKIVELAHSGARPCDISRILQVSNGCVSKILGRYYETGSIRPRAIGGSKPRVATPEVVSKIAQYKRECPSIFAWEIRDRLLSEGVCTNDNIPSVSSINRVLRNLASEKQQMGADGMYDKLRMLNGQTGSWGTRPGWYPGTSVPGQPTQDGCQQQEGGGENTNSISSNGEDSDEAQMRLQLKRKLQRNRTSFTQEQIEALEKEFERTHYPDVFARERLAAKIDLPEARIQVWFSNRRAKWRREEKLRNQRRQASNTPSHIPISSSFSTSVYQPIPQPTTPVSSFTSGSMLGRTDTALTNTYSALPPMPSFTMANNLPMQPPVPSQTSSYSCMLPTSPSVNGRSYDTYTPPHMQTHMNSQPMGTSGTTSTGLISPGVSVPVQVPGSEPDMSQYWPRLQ
How it was run: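 Fluorescent RT-PCR products separated by capillary electrophoresis report PAX6-linked promoter mRNA in HepG2 cells 24 h post-dose. Curves fitted bidirectionally, DMSO as negative control.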

[3] = ATG_PXRE_CIS: Attagene CIS-FACTORIAL HepG2 Assay for human Pregnane X Receptor Element (PXRE) (AID 2282957); conditions: HepG2 Attagene CIS-FACTORIAL PXRE reporter, mRNA; actives raise or lower the signal
How it was run: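 After a 24 h chemical incubation, total RNA from transfected HepG2 cells was reverse-transcribed and reporter cDNA amplified, FAM-labeled, HpaI-digested and sized by capillary electrophoresis. DMSO served as baseline for bidirectional curve fitting.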

[4] = ATG_PPRE_CIS: Attagene CIS-FACTORIAL HepG2 Assay for human Peroxisome Proliferator-activated Response Element (PPRE) (AID 2282958); conditions: HepG2 PPRE cis-element reporter, Attagene transcription factor profiling; actives raise or lower the signal
How it was run: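 Cells are first transfected transiently with the multiplexed reporter library, then dosed for 24 h. Total RNA is reverse-transcribed, amplified, fluorescently end-labeled and HpaI-cut before capillary electrophoresis; activity is fitted bidirectionally against DMSO controls.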

[5] = ATG_RORE_CIS: Attagene CIS-FACTORIAL HepG2 Assay for human RAR-related Orphan Receptor Element (RORE) (AID 2282959); conditions: HepG2 Attagene cis-factorial RORE reporter, mRNA; actives raise or lower the signal
How it was run: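 Cells were HepG2 carrying transfected cis-regulated reporter constructs, dosed for 24 hours. Total RNA was reverse-transcribed and reporter cDNA amplified, fluorescently labeled and sized by capillary electrophoresis. Activity was fitted bidirectionally relative to DMSO.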

[6] = ATG_Sox_CIS: Attagene CIS-FACTORIAL HepG2 Assay for human SRY-box transcription factor (SOX) (AID 2282960); conditions: HepG2 Attagene cis-factorial SOX reporter, mRNA; actives raise or lower the signal
How it was run: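 Transient MRTU transfection of HepG2; 24 h compound incubation; TriZol RNA, oligo(dT) RT, PCR, 6-FAM primer extension, HpaI cut, CE. Bidirectional fit, DMSO = baseline.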

[7] = biological target: Transcription factor Sp1 (Homo sapiens) (UniProt P08047); assay: ATG_Sp1_CIS: Attagene CIS-FACTORIAL HepG2 Assay for human Specificity Protein 1 (Sp1) (AID 2282961); conditions: HepG2 Sp1 cis-reporter transcription, actives raise or lower the signal
Transcription factor Sp1 (Homo sapiens), sequence (P08047 whole entry, looked up): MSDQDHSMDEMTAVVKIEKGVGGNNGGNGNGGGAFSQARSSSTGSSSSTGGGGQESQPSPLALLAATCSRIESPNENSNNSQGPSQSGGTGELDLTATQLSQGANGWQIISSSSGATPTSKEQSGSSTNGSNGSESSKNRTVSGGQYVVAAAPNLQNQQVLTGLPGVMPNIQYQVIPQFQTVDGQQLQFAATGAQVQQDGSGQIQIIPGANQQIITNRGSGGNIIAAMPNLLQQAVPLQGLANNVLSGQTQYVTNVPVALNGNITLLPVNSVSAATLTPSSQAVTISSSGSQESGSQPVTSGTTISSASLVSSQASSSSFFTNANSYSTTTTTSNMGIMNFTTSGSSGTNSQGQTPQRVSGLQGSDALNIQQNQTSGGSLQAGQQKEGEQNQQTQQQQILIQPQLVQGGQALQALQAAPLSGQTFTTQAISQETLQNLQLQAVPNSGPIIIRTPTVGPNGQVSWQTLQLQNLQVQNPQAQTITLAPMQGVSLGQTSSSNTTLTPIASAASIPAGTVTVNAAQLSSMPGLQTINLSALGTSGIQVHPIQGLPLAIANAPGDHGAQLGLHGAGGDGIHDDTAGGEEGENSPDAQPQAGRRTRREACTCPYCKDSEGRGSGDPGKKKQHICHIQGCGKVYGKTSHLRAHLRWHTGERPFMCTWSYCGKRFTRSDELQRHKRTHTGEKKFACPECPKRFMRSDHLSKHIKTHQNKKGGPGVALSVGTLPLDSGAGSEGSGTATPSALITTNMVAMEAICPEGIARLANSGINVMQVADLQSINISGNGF
How it was run: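 Endogenous Sp1 activity was gauged in human liver HepG2 cells bearing transfected reporter units under a cis-regulating promoter. After 24 h dosing, reporter mRNA was quantified by RT-PCR with capillary electrophoresis, and activity fitted bidirectionally versus DMSO.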

[8] = ATG_SREBP_CIS: Attagene CIS-FACTORIAL HepG2 Assay for human Sterol Regulatory Element Binding (SREBP) (AID 2282962); conditions: HepG2 Attagene cis-factorial SREBP reporter, mRNA; actives raise or lower the signal
How it was run: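 Endogenous factor activity is measured in HepG2 through multiplexed reporter units under cis-element control. Following a 24 h incubation, reporter transcripts are reverse-transcribed, PCR-amplified and sized by capillary electrophoresis; activity is fitted in both directions relative to DMSO.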

[9] = biological target: Signal transducer and activator of transcription 3 (Homo sapiens) (UniProt P40763); assay: ATG_STAT3_CIS: Attagene CIS-FACTORIAL HepG2 Assay for human Signal Transducer and Activator of Transcription 3 (STAT3) (AID 2282963); conditions: HepG2, Attagene cis-factorial STAT3 reporter transcription; actives raise or lower the signal
Signal transducer and activator of transcription 3 (Homo sapiens), sequence (P40763 whole entry, looked up, the tested form may be a part): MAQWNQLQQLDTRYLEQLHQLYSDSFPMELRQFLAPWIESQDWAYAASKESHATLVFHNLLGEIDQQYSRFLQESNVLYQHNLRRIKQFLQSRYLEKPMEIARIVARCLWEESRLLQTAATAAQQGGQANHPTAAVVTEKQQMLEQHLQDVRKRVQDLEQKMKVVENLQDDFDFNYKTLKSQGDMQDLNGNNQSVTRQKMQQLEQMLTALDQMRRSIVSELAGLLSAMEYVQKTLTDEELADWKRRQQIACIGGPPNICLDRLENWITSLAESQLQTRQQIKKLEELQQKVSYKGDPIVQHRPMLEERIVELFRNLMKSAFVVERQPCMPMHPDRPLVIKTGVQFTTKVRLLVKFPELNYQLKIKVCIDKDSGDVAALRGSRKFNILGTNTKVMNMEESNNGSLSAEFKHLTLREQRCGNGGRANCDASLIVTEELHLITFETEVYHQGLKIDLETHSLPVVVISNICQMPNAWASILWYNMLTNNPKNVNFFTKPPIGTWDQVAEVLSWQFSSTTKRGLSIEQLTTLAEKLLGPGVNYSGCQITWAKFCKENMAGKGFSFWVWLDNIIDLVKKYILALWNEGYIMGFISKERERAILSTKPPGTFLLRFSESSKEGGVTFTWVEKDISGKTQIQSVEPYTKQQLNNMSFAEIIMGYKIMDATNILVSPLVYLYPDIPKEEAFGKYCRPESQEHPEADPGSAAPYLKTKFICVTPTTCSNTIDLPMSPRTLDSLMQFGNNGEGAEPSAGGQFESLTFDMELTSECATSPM
How it was run: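 Fluorescence intensity of 6-FAM-labelled reporter fragments, separated by capillary electrophoresis after RT-PCR, gave the signal. Cells were HepG2 transfected with cis-element reporter units and treated 24 h; fitting was bidirectional relative to DMSO.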

[10] = ATG_TA_CIS: Attagene CIS-FACTORIAL HepG2 Assay for human TA Basal Promoter (AID 2282964); conditions: HepG2 Attagene CIS-factorial TA basal promoter reporter; actives raise or lower the signal
How it was run: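 Read-out: fluorescent reporter-transcript fragments resolved by capillary electrophoresis after RT-PCR and HpaI digestion. Source: HepG2 cells carrying transiently transfected multi-reporter cis constructs, treated 24 h. Endpoint fitted bidirectionally relative to DMSO.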

[11] = ATG_TCF_b_cat_CIS: Attagene CIS-FACTORIAL HepG2 Assay for human T-Cell-Factor with beta-catenin (TCF/b-cat) (AID 2282965); conditions: HepG2 TCF/beta-catenin cis-reporter transcription, actives raise or lower the signal
How it was run: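 Cells of the HepG2 line carry transiently transfected reporter units whose promoters respond to endogenous factors. Twenty-four hours post-dosing, reporter mRNA induction is measured by fluorescent RT-PCR and capillary electrophoresis, with DMSO as baseline.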

[12] = ATG_TAL_CIS: Attagene CIS-FACTORIAL HepG2 Assay for human TAL Basal Promoter (AID 2282966); conditions: HepG2 Attagene cis-factorial TAL promoter reporter; actives raise or lower the signal;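 further: background control endpoint measuring basal TAL promoter reporter mRNA not a specific factor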
How it was run: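 Basal-promoter background-control endpoint from a multiplexed HepG2 reporter panel. Cells were exposed 24 h, then reporter mRNA was read by RT-PCR/CE fluorescence and fitted in both directions relative to DMSO.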

[13] = ATG_TGFb_CIS: Attagene CIS-FACTORIAL HepG2 Assay for human Transforming Growth Factor (TGF) (AID 2282967); conditions: HepG2 Attagene CIS TGFb reporter, mRNA transcription; actives raise or lower the signal
How it was run: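 Transient MRTU transfection of HepG2 (FuGene 6). Dose 24 h. TriZol RNA, oligo(dT) RT, PCR, 6-FAM primer extension, HpaI cut, CE. Bidirectional fit, DMSO = baseline.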

[14] = ATG_VDRE_CIS: Attagene CIS-FACTORIAL HepG2 Assay for human Vitamin D Receptor Element (VDRE) (AID 2282968); conditions: HepG2 VDRE cis-reporter transcription, actives raise or lower the signal
How it was run: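 Compounds were applied for 24 h to HepG2 cells transfected with promoter-regulated reporter units. Total RNA was reverse-transcribed, and reporter amplicons were fluorescently labelled and sized by capillary electrophoresis.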

[15] = biological target: Nuclear receptor subfamily 1 group I member 3 (Homo sapiens) (UniProt Q14994); assay: ATG_CAR_TRANS: Attagene TRANS-FACTORIAL HepG2 Assay for human Constitutive Androstane Receptor (CAR) (AID 2282969; active means hit-call score of the fitted dose curve at least 0.9, where 1 is the maximum;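 further: activators raise reporter mRNA above DMSO so AC50 marks induction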); conditions: HepG2 Attagene TRANS-FACTORIAL CAR reporter
Nuclear receptor subfamily 1 group I member 3 (Homo sapiens), sequence (Q14994 whole entry, looked up, the tested form may be a part): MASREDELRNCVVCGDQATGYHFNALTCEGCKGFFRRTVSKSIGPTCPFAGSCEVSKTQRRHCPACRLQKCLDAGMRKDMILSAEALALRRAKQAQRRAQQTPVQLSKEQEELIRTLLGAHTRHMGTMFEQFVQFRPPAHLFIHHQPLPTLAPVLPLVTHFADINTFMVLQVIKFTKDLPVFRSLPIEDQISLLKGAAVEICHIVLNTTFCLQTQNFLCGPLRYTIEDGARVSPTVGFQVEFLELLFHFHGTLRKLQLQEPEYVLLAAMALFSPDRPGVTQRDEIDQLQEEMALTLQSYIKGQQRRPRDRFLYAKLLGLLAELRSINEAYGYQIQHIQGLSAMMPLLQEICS
How it was run: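 Transiently transfected HepG2, multiplex TRANS reporters (CAR-Gal4 chimera driving GAL4-UAS reporter). 24 h dosing. Readout: reporter transcript by RT-PCR + capillary electrophoresis, fluorescence intensity; positive direction vs DMSO.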

[16] = biological target: Estrogen receptor (Homo sapiens) (UniProt P03372); assay: ATG_ERa_TRANS: Attagene TRANS-FACTORIAL HepG2 Assay for human Estrogen Receptor alpha (ERa) (AID 2282970; active means hit-call score of the fitted dose curve at least 0.9, where 1 is the maximum); conditions: HepG2 Attagene TRANS ERa GAL4 reporter, mRNA
Estrogen receptor (Homo sapiens), sequence (P03372 whole entry, looked up, the tested form may be a part): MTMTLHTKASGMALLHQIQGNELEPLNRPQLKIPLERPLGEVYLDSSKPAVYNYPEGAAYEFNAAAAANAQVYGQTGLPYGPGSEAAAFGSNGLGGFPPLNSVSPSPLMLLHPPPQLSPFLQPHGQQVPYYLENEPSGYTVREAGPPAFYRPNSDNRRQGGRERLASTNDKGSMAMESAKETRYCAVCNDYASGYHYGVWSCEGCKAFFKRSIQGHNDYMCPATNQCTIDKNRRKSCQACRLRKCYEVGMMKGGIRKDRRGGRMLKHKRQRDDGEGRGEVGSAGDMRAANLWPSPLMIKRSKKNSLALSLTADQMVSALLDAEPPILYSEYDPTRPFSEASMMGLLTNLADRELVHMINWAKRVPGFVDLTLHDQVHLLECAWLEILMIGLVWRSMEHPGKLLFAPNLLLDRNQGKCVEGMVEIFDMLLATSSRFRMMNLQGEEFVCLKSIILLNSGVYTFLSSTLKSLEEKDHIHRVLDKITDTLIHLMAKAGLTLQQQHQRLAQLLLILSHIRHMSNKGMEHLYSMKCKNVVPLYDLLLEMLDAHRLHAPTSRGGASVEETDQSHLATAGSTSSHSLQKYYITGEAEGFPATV
How it was run: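 Gal4-fusion ERa transactivation, measured as reporter transcript level in transiently transfected HepG2 cells. Exposure 24 h; RT-PCR plus capillary electrophoresis with fluorescence detection.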

[17] = biological target: X-box-binding protein 1 (Homo sapiens) (UniProt P17861); assay: ATG_Xbp1_CIS: Attagene CIS-FACTORIAL HepG2 Assay for human X-box Binding Protein 1 (XBP1) (AID 2282972); conditions: HepG2 XBP1 cis-element reporter, Attagene multiplex; actives raise or lower the signal
X-box-binding protein 1 (Homo sapiens), sequence (P17861 whole entry, looked up): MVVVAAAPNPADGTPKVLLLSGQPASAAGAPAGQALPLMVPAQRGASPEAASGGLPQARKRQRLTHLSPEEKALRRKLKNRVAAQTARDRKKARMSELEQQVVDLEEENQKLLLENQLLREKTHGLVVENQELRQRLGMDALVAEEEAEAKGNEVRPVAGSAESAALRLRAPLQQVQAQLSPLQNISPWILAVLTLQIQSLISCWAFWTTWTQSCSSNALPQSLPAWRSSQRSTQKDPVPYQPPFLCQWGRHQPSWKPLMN
How it was run: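 Multiplexed cis-reporter readout in transfected HepG2 liver cells. Exposure lasted 24 hours. Activity in either direction was fitted against DMSO as negative control and baseline.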

[18] = ATG_M_19_TRANS: Attagene TRANS-FACTORIAL HepG2 Assay for M19 Transcription Factor (Internal Marker) (AID 2282974; active means hit-call score of the fitted dose curve at least 0.9, where 1 is the maximum); conditions: HepG2 Attagene TRANS-FACTORIAL M19 internal marker reporter
How it was run: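 Cells: human HepG2, transiently transfected with multiplexed reporter transcription units. Exposure: 24 h. Detection: RT-PCR of reporter mRNA with capillary electrophoresis. Analysis: gain-of-signal vs DMSO.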

[19] = biological target: Steroid hormone receptor ERR1 (Homo sapiens) (UniProt P11474); assay: ATG_ERRa_TRANS: Attagene TRANS-FACTORIAL HepG2 Assay for human Estrogen-Related Receptor alpha (ERRa) (AID 2282971; active means hit-call score of the fitted dose curve at least 0.9, where 1 is the maximum); conditions: HepG2 Attagene TRANS reporter, ERRa transactivation
Steroid hormone receptor ERR1 (Homo sapiens), sequence (P11474 whole entry, looked up, the tested form may be a part): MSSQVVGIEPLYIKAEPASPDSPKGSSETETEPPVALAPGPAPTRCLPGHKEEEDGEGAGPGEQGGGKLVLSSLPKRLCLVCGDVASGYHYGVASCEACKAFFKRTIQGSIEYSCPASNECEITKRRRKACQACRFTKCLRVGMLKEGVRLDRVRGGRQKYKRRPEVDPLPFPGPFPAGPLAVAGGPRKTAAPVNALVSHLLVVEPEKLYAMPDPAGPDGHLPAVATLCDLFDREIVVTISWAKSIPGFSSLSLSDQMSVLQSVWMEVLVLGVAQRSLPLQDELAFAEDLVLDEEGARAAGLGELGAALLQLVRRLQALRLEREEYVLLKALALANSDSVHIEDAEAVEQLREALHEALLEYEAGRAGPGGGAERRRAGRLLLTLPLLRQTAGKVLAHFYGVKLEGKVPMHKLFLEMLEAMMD
How it was run: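 HepG2 cells transiently transfected with GAL4-UAS reporter units and chimeric NR-Gal4 constructs; after 24 hour compound incubation, reporter mRNA quantified by RT-PCR, fluorescent labelling and capillary electrophoresis, gain of signal versus DMSO.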

[20] = biological target: Androgen receptor (Homo sapiens) (UniProt P10275); assay: ATG_AR_TRANS: Attagene TRANS-FACTORIAL HepG2 Assay for human Androgen Receptor (AR) (AID 2282973; active means hit-call score of the fitted dose curve at least 0.9, where 1 is the maximum); conditions: HepG2 Attagene TRANS-FACTORIAL AR reporter transcription
Androgen receptor (Homo sapiens), sequence (P10275 whole entry, looked up, the tested form may be a part): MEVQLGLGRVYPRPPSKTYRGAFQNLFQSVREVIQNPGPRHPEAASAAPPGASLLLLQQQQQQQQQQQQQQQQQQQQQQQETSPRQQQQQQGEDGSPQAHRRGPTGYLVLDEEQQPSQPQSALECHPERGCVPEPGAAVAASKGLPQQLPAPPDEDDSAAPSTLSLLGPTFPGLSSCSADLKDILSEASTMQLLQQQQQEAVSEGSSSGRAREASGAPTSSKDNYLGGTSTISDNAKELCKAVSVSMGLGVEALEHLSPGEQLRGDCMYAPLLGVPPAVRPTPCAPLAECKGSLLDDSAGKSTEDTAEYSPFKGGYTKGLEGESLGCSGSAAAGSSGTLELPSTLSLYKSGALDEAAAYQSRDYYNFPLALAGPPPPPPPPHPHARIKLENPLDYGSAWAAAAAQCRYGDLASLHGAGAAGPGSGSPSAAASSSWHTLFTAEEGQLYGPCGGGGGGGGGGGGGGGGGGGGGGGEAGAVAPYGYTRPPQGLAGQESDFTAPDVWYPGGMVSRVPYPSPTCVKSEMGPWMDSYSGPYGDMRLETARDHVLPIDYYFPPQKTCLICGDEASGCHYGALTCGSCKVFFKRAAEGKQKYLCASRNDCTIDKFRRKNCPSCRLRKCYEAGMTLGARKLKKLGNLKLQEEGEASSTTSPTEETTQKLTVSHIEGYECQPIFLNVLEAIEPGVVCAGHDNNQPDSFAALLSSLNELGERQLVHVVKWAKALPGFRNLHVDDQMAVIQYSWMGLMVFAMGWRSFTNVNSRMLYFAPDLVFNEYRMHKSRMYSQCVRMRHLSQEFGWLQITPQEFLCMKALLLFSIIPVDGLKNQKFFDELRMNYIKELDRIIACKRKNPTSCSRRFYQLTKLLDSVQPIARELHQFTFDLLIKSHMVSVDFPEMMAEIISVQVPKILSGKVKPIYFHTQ
How it was run: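 HepG2 cells transiently transfected with AR-Gal4 chimera and GAL4-UAS reporter units; chemical exposure 24 h. Reporter mRNA quantified by RT-PCR with fluorescent labelling and capillary electrophoresis; gain-of-signal fitted against DMSO.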

Measured: AC50

CSC(=O)c1c(C(F)F)nc(C(F)(F)F)c(C(=O)SC)c1CC(C)C
active: [3] 0.451 µM | [14] 0.789 µM | [16] 8.26 µM
not listed: [19] | [20]
inactive: all other assays above

CCOc1nc(F)cc2nc(S(=O)(=O)Nc3c(Cl)cccc3Cl)nn12
active: [3] 10.1 µM
not listed: [16] | [19] | [20]
inactive: all other assays above

CCCN(CC)CC1COC2(CCC(C(C)(C)C)CC2)O1 (stereo unspecified)
inactive: [7] | [10] | [11] | [12] | [15] | [16] | [18]
active: [1] 16.1 µM | [2] 21.9 µM | [3] 13.5 µM | [5] 18.1 µM | [6] 35.5 µM | [8] 24.5 µM | [9] 86.3 µM | [13] 19.9 µM | [14] 9.19 µM | [17] 25.3 µM

CCNP(=S)(OC)O/C(C)=C/C(=O)OC(C)C (stereo unspecified)
active: [1] 14.7 µM | [3] 2.6 µM | [8] 16.3 µM | [14] 13.8 µM | [16] 31.9 µM
not listed: [4] | [18] | [19] | [20]
inactive: all other assays above

COc1cc(OC)nc(NC(=O)NS(=O)(=O)c2ncccc2OCC(F)(F)F)n1
active: [3] 63 µM
not listed: [2] | [19] | [20]
inactive: all other assays above

CCSC(=O)N1CCCCCC1
active: [3] 15.9 µM
not listed: [20]
inactive: all other assays above

CC(C)N1C(=O)N(c2ccccc2)CSC1=NC(C)(C)C
active: [3] 0.666 µM
not listed: [19]
inactive: all other assays above

CC(C)C1(C)N=C(c2ncccc2C(=O)O)NC1=O (stereo unspecified)
not listed: [2] | [19] | [20]
inactive: all other assays above

CN/C(=N\[N+](=O)[O-])NCc1cnc(Cl)s1
not listed: [2] | [4] | [18] | [19] | [20]
inactive: all other assays above

N#CN=C1SCCN1Cc1ccc(Cl)nc1
active: [3] 50 µM
not listed: [1] | [2] | [14] | [15] | [20]
inactive: all other assays above

COP(=O)(OC)O/C(C)=C/C(=O)N(C)C
active: [3] 68.5 µM
not listed: [1] | [15] | [18] | [19] | [20]
inactive: all other assays above

COc1cc(Cl)c(OC)cc1Cl
active: [3] 50 µM
not listed: [1] | [2] | [4] | [5] | [15] | [20]
inactive: all other assays above

CNC(=O)Oc1cccc2ccccc12
active: [3] 37.9 µM | [16] 50 µM
not listed: [2] | [4] | [19] | [20]
inactive: all other assays above

CC(C)NC(=O)N1CC(=O)N(c2cc(Cl)cc(Cl)c2)C1=O
active: [1] 11.8 µM | [3] 5.44 µM | [4] 23.2 µM
not listed: [2] | [14] | [15] | [16] | [20]
inactive: all other assays above

CC(C)Nc1nc(Cl)nc(NC(C)C)n1
active: [3] 15.3 µM
not listed: [2] | [5] | [18] | [20]
inactive: all other assays above
